# From PubChem BioAssay (EPA / NIEHS)
# Results filed as inconclusive are left out. Activity calls are given as the source filed them. How the source made its calls: active means hit-call score of the fitted dose curve at least 0.9, where 1 is the maximum; inconclusive means response in the unintended direction; inactive means score below 0.9.
# How the values were obtained:
# [1] = biological target: mouse Cholecystokinin, CCK1 Receptor (CCKA), Cckar (gene 12425) (UniProt O08786); test: NVS_GPCR_mCCKAPeripheral: NovaScreen (NVS) G Protein-Coupled Receptor Assay for mouse Cholecystokinin, CCK1 Receptor (CCKA) (AID 2283285)
# Chain of mouse Cholecystokinin, CCK1 Receptor (CCKA), Cckar (gene 12425) (O08786 whole entry, looked up): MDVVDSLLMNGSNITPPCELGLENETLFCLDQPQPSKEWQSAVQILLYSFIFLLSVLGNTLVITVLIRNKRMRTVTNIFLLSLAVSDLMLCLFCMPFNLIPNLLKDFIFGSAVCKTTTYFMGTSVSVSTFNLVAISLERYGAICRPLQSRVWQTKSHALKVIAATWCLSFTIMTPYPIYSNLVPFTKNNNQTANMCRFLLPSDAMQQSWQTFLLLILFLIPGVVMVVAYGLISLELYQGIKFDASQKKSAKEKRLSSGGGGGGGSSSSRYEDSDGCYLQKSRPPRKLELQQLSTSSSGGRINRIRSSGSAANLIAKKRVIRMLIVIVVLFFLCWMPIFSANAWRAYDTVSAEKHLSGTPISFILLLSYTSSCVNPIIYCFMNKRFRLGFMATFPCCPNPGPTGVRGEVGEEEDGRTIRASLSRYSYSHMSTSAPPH
# Summary of the method: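 Chemicals were first screened in duplicate at 25 uM, with those meeting threshold (e.g., 30% inhibition) retested in singleton concentration series to 50 uM maximum. Binding of radioligand to mouse pancreatic membranes was read after 2 h by filtration and scintillation counting.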
# [2] = biological target: rat Serotonin, 5-Hydroxytryptamine Receptor 1 (5HT1), Non-Selective Binding, Htr1a (gene 24473) (UniProt P19327); test: NVS_GPCR_r5HT1_NonSelective: NovaScreen (NVS) G Protein-Coupled Receptor Assay for rat Serotonin, 5-Hydroxytryptamine Receptor 1 (5HT1), Non-Selective Binding (AID 2283286)
# Summary of the method: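 Binding of a radioligand to rat cortex membranes is read by filtration and scintillation counting after 1 h. Compounds were screened at 25 uM in duplicate. Actives were then titrated to a top of 50 uM. DMSO is the baseline.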
# [3] = biological target: human Opioid Receptor Mu (Opiate Mu), OPRM1 (gene 4988) (UniProt P35372); test: NVS_GPCR_hOpiate_mu: NovaScreen (NVS) G Protein-Coupled Receptor Assay for human Opioid Receptor Mu (Opiate Mu) (AID 2283290);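 further: hits lower bound tracer signal versus DMSO meaning displacement of the ligand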
# Chain of human Opioid Receptor Mu (Opiate Mu), OPRM1 (gene 4988) (P35372 whole entry, looked up): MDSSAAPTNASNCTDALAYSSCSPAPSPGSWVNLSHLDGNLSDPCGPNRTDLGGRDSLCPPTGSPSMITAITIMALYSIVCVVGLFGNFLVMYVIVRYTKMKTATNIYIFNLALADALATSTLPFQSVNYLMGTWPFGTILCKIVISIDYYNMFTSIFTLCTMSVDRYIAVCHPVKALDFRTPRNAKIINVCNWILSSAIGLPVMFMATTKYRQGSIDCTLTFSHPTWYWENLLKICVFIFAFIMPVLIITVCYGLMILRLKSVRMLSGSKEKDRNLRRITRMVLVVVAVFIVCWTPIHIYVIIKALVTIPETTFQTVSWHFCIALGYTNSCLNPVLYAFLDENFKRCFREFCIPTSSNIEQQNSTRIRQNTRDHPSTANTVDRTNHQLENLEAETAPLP
# Summary of the method: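 Cell-free radioligand binding to membranes from CHO cells expressing the receptor; bound tracer measured by filter-based scintillation counting 2.5 hours after dosing. Loss of signal versus DMSO baseline reflects displacement; primary screen at 25 uM in duplicate, actives followed up in concentration series.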
# [4] = biological target: guinea pig Serotonin, 5-Hydroxytryptamine Receptor 4 (5HT4), HTR4 (gene 100135548) (UniProt O70528); test: NVS_GPCR_g5HT4: NovaScreen (NVS) G Protein-Coupled Receptor Assay for guinea pig Serotonin, 5-Hydroxytryptamine Receptor 4 (5HT4) (AID 2283294)
# Chain of guinea pig Serotonin, 5-Hydroxytryptamine Receptor 4 (5HT4), HTR4 (gene 100135548) (O70528 whole entry, looked up): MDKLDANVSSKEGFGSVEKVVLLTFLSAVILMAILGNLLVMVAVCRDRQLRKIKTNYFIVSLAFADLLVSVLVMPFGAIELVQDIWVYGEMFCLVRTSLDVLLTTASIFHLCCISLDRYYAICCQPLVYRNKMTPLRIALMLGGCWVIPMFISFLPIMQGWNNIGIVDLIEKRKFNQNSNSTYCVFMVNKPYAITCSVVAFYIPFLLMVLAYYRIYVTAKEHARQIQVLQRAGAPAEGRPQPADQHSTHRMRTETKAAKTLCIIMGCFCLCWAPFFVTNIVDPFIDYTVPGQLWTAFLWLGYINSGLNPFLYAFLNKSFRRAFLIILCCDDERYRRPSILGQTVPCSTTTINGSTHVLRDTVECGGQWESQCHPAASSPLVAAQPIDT
# Summary of the method: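 Compounds first screened in duplicate at 25 uM, actives followed up in concentration series. Binding measured as displacement of specific radioligand from guinea pig striatal membranes, 1 h, filter-based scintillation read-out versus DMSO baseline.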
# [5] = biological target: rat Serotonin, 5-Hydroxytryptamine Receptor (5HT), Non-Selective Binding, Htr1a (gene 24473) (UniProt P19327); test: NVS_GPCR_r5HT_NonSelective: NovaScreen (NVS) G Protein-Coupled Receptor Assay for rat Serotonin, 5-Hydroxytryptamine Receptor (5HT), Non-Selective Binding (AID 2283295)
# Chain of rat Serotonin, 5-Hydroxytryptamine Receptor (5HT), Non-Selective Binding, Htr1a (gene 24473) (P19327 whole entry, looked up): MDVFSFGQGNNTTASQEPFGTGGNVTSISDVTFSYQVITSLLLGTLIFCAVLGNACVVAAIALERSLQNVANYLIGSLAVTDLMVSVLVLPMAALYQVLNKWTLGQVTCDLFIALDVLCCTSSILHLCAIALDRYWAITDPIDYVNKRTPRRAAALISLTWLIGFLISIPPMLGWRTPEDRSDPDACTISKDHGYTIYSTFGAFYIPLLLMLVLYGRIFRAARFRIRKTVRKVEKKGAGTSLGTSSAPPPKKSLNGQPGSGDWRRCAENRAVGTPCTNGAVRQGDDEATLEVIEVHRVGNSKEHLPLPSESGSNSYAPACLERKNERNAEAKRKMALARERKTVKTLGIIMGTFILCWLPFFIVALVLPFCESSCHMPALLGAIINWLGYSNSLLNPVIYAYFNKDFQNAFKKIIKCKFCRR
# Summary of the method: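 Rat cortex membrane preparation incubated 1 h with radioligand and test chemical; bound radioactivity counted after filtration. Screening began in duplicate at 25 uM with concentration-series follow-up; fitting relative to DMSO.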
# [6] = tested on: rat Adrenergic, Alpha 1B Receptor (Adra1B), gene 24173; test: NVS_GPCR_rAdra1B: NovaScreen (NVS) G Protein-Coupled Receptor Assay for rat Adrenergic, Alpha 1B Receptor (Adra1B) (AID 2283297)
# Summary of the method: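 Filter-binding radioligand competition on membranes from rat liver, read after 1 h by scintillation counting. Single-concentration duplicate screen at 25 uM, followed by concentration-response on actives, normalised to DMSO.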
# [7] = biological target: rat Neurokinin-1 Receptor (NK1), Tacr1 (gene 24807) (UniProt P14600); test: NVS_GPCR_rNK1: NovaScreen (NVS) G Protein-Coupled Receptor Assay for rat Neurokinin-1 Receptor (NK1) (AID 2283309)
# Chain of rat Neurokinin-1 Receptor (NK1), Tacr1 (gene 24807) (P14600 whole entry, looked up): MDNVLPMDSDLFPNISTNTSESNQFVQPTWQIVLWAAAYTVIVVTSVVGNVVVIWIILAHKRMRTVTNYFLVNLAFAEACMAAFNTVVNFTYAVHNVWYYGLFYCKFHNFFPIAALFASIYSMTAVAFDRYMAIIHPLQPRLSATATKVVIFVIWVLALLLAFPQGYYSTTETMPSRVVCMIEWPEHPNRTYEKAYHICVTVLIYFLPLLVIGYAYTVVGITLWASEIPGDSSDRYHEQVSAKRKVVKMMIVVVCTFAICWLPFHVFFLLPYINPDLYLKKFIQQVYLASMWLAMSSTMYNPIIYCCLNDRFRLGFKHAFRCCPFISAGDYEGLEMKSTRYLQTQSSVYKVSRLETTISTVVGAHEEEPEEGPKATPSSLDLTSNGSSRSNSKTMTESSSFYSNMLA
# Summary of the method: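 Competitive radioligand binding to NK1 in rat submaxillary membranes, 1 h incubation, filtration and scintillation read-out. Compounds first screened at 25 uM in duplicate, then concentration-response for actives; signal loss relative to DMSO.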
# [8] = biological target: rat Opioid Receptor, Non-selective Sodium (Na+) Binding, Oprm1 (gene 25601) (UniProt P33535); test: NVS_GPCR_rOpiate_NonSelectiveNa: NovaScreen (NVS) G Protein-Coupled Receptor Assay for rat Opioid Receptor, Non-selective Sodium (Na+) Binding (AID 2283311)
# Chain of rat Opioid Receptor, Non-selective Sodium (Na+) Binding, Oprm1 (gene 25601) (P33535 whole entry, looked up): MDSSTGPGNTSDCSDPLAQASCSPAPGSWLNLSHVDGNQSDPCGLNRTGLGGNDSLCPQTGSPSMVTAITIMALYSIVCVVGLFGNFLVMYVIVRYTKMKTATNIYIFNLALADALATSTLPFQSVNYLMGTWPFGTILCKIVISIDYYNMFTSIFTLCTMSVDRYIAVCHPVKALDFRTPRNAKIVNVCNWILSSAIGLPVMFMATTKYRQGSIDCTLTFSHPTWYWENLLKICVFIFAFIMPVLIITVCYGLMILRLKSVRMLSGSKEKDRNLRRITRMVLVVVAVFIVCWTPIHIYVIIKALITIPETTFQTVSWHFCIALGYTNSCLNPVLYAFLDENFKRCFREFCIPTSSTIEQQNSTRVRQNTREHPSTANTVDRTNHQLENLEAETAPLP
# Summary of the method: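 Filtration radioligand binding on rat forebrain membrane preparations, read 1.5 h after dosing. Single-concentration 25 µM primary screen in duplicate, followed by singleton concentration series to 50 µM max for actives; DMSO baseline.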
# [9] = tested on: 5-hydroxytryptamine receptor 2C (pig); test: NVS_GPCR_p5HT2C: NovaScreen (NVS) G Protein-Coupled Receptor Assay for pig Serotonin, 5-Hydroxytryptamine Receptor 2C (5HT2C) (AID 2283288)
# Summary of the method: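 Radioligand displacement on membranes from pig choroid plexus, detected by filter scintillation counting after 1 h. Tested first at a single 25 uM in duplicate, then in concentration-response for actives; DMSO served as baseline.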
# [10] = biological target: rat Adrenergic, Alpha 1, Non-selective Receptor (Adra1), Adra1a (gene 29412) (UniProt P43140); test: NVS_GPCR_rAdra1_NonSelective: NovaScreen (NVS) G Protein-Coupled Receptor Assay for rat Adrenergic, Alpha 1, Non-selective Receptor (Adra1) (AID 2283289)
# Chain of rat Adrenergic, Alpha 1, Non-selective Receptor (Adra1), Adra1a (gene 29412) (P43140 whole entry, looked up): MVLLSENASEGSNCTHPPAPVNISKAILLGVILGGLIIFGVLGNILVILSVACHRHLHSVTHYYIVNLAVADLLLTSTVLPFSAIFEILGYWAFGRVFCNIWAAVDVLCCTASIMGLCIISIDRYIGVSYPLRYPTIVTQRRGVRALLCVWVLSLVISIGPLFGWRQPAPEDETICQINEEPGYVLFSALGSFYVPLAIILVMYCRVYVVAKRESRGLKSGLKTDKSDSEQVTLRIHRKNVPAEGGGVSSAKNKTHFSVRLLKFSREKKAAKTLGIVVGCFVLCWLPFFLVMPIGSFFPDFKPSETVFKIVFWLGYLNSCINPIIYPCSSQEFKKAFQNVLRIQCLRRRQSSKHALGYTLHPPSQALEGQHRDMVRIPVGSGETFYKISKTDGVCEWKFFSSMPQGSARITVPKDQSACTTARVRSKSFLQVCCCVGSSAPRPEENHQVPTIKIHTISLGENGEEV
# Summary of the method: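 Chemicals first screened in duplicate at 25 uM, then actives tested in concentration series up to 50 uM. Binding measured as displacement of radioligand from rat forebrain membrane receptors, 1 h, filtration with scintillation readout; DMSO baseline.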
# [11] = biological target: rat Adrenergic, Alpha 1A Receptor (Adra1A), Adra1a (gene 29412) (UniProt P43140); test: NVS_GPCR_rAdra1A: NovaScreen (NVS) G Protein-Coupled Receptor Assay for rat Adrenergic, Alpha 1A Receptor (Adra1A) (AID 2283296)
# Chain of rat Adrenergic, Alpha 1A Receptor (Adra1A), Adra1a (gene 29412) (P43140 whole entry, looked up): as above
# Summary of the method: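 Filter radiodetection after 1 h competitive binding on CEC-pretreated rat cortical membranes. Duplicate single-point screening at 25 uM; active chemicals retested across concentration series.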
# [12] = biological target: rat Neurokinin-3 Receptor (NK3), Tacr3 (gene 24808) (UniProt P16177); test: NVS_GPCR_rNK3: NovaScreen (NVS) G Protein-Coupled Receptor Assay for rat Neurokinin-3 Receptor (NK3) (AID 2283310)
# Chain of rat Neurokinin-3 Receptor (NK3), Tacr3 (gene 24808) (P16177 whole entry, looked up): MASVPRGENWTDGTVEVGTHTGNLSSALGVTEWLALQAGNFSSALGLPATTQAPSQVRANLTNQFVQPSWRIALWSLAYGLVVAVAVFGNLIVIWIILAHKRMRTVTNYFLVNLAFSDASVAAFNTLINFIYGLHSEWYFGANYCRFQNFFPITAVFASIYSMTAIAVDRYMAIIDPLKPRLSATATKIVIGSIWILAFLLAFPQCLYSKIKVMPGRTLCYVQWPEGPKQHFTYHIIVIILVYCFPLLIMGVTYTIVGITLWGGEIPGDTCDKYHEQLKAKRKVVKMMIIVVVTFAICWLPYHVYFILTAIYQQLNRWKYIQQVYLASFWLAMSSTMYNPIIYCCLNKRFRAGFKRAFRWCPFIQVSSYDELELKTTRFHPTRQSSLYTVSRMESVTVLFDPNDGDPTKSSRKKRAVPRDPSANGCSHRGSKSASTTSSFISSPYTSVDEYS
# Summary of the method: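 Filter-based radioligand displacement on rat cortex membrane preparations, read by scintillation 2 h post-dose. Chemicals first tested in duplicate at 25 uM; actives followed up in concentration series with a 50 uM maximum.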
# [13] = biological target: rat Adrenergic Receptor, Alpha 2 (Adra2), Non-selective Binding, Adra2a (gene 25083) (UniProt P22909); test: NVS_GPCR_rAdra2_NonSelective: NovaScreen (NVS) G Protein-Coupled Receptor Assay for rat Adrenergic Receptor, Alpha 2 (Adra2), Non-selective Binding (AID 2283299)
# Chain of rat Adrenergic Receptor, Alpha 2 (Adra2), Non-selective Binding, Adra2a (gene 25083) (P22909 whole entry, looked up): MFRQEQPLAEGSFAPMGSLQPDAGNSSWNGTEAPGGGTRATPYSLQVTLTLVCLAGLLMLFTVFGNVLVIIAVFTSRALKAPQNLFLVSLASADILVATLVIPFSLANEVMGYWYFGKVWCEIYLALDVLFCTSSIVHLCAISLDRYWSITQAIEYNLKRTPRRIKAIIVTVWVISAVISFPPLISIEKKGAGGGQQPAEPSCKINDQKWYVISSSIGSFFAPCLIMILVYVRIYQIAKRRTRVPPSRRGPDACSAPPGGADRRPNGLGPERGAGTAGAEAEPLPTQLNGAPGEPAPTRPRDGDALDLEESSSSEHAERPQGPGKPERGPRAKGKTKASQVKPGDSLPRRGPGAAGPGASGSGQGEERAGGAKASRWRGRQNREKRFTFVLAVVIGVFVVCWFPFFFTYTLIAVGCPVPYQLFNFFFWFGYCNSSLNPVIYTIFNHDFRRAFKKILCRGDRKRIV
# Summary of the method: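 Filter-based scintillation counting of radioligand binding to rat cortical membrane receptors, measured 1.25 hours post-dosing; loss of signal versus DMSO indicates displacement. Initial single-concentration duplicate at 25 uM, then concentration series.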
# [14] = biological target: rat Histamine Receptor (H3), Hrh3 (gene 85268) (UniProt Q9QYN8); test: NVS_GPCR_rH3: NovaScreen (NVS) G Protein-Coupled Receptor Assay for rat Histamine Receptor (H3) (AID 2283303)
# Summary of the method: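 Filter-binding radioligand competition on rat forebrain membranes, 1 h incubation; compounds screened at 25 µM in duplicate and followed in concentration series to 50 µM, loss of bound signal vs DMSO.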
# [15] = biological target: rat Adrenergic Receptor, Beta (Adrb), Non-selective Binding, Adrb1 (gene 24925) (UniProt P18090); test: NVS_GPCR_rAdrb_NonSelective: NovaScreen (NVS) G Protein-Coupled Receptor Assay for rat Adrenergic Receptor, Beta (Adrb), Non-selective Binding (AID 2283298)
# Summary of the method: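 Rat cortical membranes incubated 1 h with beta-adrenergic radioligand and test chemical; bound ligand measured by filtration and scintillation counting. Screen at 25 uM duplicate, then concentration series with 50 uM maximum; loss of signal versus DMSO.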
# Adra2b (gene 24174) = Adra2b (gene 24174) (UniProt P19328); test: NVS_GPCR_rmAdra2B: NovaScreen (NVS) G Protein-Coupled Receptor Assay for hybird cells Adrenergic, Alpha 2B Receptor (Adra2B) (AID 2283306)
# Chain of Adra2b (gene 24174) (P19328 whole entry, looked up): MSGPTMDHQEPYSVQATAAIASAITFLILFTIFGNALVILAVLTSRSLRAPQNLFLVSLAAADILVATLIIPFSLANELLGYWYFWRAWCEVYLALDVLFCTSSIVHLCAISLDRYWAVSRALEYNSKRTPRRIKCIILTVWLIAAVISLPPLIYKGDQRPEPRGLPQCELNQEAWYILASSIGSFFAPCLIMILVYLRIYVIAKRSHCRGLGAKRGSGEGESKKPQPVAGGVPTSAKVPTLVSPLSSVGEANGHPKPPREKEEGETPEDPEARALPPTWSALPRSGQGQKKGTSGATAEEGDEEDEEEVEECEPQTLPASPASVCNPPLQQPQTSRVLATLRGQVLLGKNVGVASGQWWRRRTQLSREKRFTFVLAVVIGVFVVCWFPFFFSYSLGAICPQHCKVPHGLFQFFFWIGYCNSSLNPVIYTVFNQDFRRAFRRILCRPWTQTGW
# Summary of the method: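 Compounds screened first at 25 uM in duplicate, with actives followed up in concentration-response; specific radioligand displacement from hybrid neuroglioma/blastoma cell membrane preparations measured by filter scintillation counting after 1 h, normalized to DMSO.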
smiles,measurement,setting,value
CN(C)CCCN1c2ccccc2Sc2ccc(Cl)cc21,AC50,[1],21.8 µM (active)
same,AC50,[2],8.89 µM (active)
same,AC50,[3],10.3 µM (active)
same,AC50,[4],15.3 µM (active)
same,AC50,[5],0.331 µM (active)
same,AC50,[6],0.0108 µM (active)
same,AC50,[7],25 µM (active)
same,AC50,[8],9.16 µM (active)
CN(C)C(=O)NC1(c2ccccc2)CCN(CCC[C@]2(c3ccc(Cl)c(Cl)c3)CCCN(C(=O)c3ccccc3)C2)CC1,AC50,[9],2.57 µM (active)
same,AC50,[10],6.25 µM (active)
same,AC50,[3],3.14 µM (active)
same,outcome,[5],inactive
same,outcome,[11],inactive
same,AC50,[7],10.5 µM (active)
same,AC50,[12],0.0731 µM (active)
same,AC50,[8],2.12 µM (active)
O=C(N[C@@H](c1ccccc1)[C@@H]1CCCCN1)c1cccc(C(F)(F)F)c1Cl,outcome,[10],inactive
same,AC50,[3],10.8 µM (active)
same,AC50,[5],2.1 µM (active)
same,AC50,[11],16.7 µM (active)
same,AC50,[13],39.2 µM (active)
same,outcome,[14],inactive
same,AC50,[8],31.4 µM (active)
S=c1[nH]c2ccccc2s1,outcome,[9],inactive
same,outcome,[3],inactive
CSc1ccc(Oc2ccc(S(N)(=O)=O)cc2CN(C)C)cc1C,AC50,[9],19.2 µM (active)
same,AC50,[10],1.08 µM (active)
same,AC50,[3],8.3 µM (active)
same,AC50,[4],0.621 µM (active)
same,AC50,[5],13.5 µM (active)
same,AC50,[11],6.58 µM (active)
same,AC50,[6],0.875 µM (active)
same,AC50,[15],25 µM (active)
same,AC50,[13],10.6 µM (active)
same,AC50,Adra2b (gene 24174),1.74 µM (active)
same,AC50,[7],25 µM (active)
same,AC50,[8],3.74 µM (active)
CN(C)C(=O)NC1(c2ccccc2)CCN(CC[C@@]2(c3ccc(F)c(F)c3)CN(C(=O)c3ccccc3)CCO2)CC1,AC50,[1],12.8 µM (active)
same,AC50,[9],16.7 µM (active)
same,AC50,[3],14.9 µM (active)
same,AC50,[5],5.72 µM (active)
same,AC50,[11],8.08 µM (active)
same,outcome,[7],inactive
same,outcome,[12],inactive
same,AC50,[8],3.23 µM (active)
